# Rows were chosen to be rich in hits. Some 19% of all compounds tested hit in one or more screens of this group.
# TDP1 cell CPT – qHTS for Inhibitors of human tyrosyl-DNA phosphodiesterase 1 (TDP1): qHTS in cells in presence of CPT; chicken DT40 Tdp1-/-;hTDP1 cells + 20 nM CPT, ATP luminescence, 48 h; Potency, µM (doses to about 46.2 µM), hits mostly inhibitors; 420,000 tested, 12% active; AID 686979, 2013; note: nearly all actives have a fitted effect of over 55% in size
#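 Cell growth measured by CellTiter-Glo luminescence after a minimum 48 h, 37 C compound exposure with 20 nM CPT in Tdp1-knockout DT40 cells stably expressing hTDP1, seeded 400/well; qHTS titration format.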
# ELG1 DNA repair – qHTS screen for small molecules that inhibit ELG1-dependent DNA repair in human embryonic kidney (HEK293T) cells expressing luciferase-tagged ELG1; AID 504467, 2011; Potency, µM (titrated, usually from 46.1 µM), hits mostly inhibitors; HEK293T ELG1-luciferase reporter, luminescence, 16 h; DNA damage induced by 5-fluorouridine; 330,000 tested, 2.3% active; note: nearly all actives have a fitted effect of over 55% in size
#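 Cells (2,000 per well) received 5-fluorouridine plus test compound or DMSO and were incubated 16 hr at 37 °C, 5% CO2. Luciferase activity was read by luminescence 30 min after ONE-Glo addition; signal suppression marked inhibition of damage-induced ELG1 function.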
# HT1080 IDH1KD tx – qHTS for induction of synthetic lethality in tumor cells producing 2HG: qHTS for the HT-1080-IDH1KD cell line; 360,000 tested, 2% active; AID 686971, 2013; Potency, µM (series often up to 46.1 µM), actives largely listed as cytotoxic; HT-1080 IDH1 knockdown viability, ATP luminescence, 48 h
#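 Using the IDH1-knockdown HT-1080 line run in the same batch and compound series as the NT line, viability after 48 h at 37 °C was determined by CellTiter-Glo luminescence and expressed as % activity.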
# IL1B secr inh – qHTS for Inhibitors of Inflammasome Signaling: IL-1-beta AlphaLISA Primary Screen | THP-1 LPS/ATP IL-1B secretion, AlphaLISA, 16 h; active compounds read low | activity change, % at 57.5 µM | 360,000 tested, 4.7% active; in the data active = activity change below about -50%; inconclusive = mostly about -30% to -49%
#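 Secreted IL-1B measured by AlphaLISA bead assay after 16 h compound exposure of THP-1 cells; compounds (final up to 57.5 uM) added 1 h before LPS (250 ng/mL) and ATP (1.25 mM) stimulation; lower signal means less secretion.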
# TDP1 cell noCPT – qHTS for Inhibitors of human tyrosyl-DNA phosphodiesterase 1 (TDP1): qHTS in cells in absence of CPT | DT40 Tdp1-/- hTDP1 cells, no CPT, ATP luminescence, 48 h | Potency, µM (top dose mostly 46.2 µM), usual class: inhibitors | 420,000 tested, 15% active | AID 686978, 2013; note: nearly all actives have a fitted effect of over 55% in size
#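 Compound effects on proliferation are scored in DT40 Tdp1-/-;hTDP1 cells in the absence of CPT. ATP levels (CellTiter-Glo luminescence) are recorded after a ≥48 hr, 37 °C incubation.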
# HT1080-NT tox – qHTS for induction of synthetic lethality in tumor cells producing 2HG: qHTS for the HT-1080-NT fibrosarcoma cell line; HT-1080-NT fibrosarcoma viability, CellTiter-Glo ATP luminescence, 48 h; Potency, µM (highest dose often 46.1 µM), hits mostly cytotoxic; 360,000 tested, 1.6% active; AID 686970, 2013;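 note: NT is the 2HG producing partner of a matched IDH1 knockdown line; nearly all actives have a fitted effect of over 55% in size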
#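 Fibrosarcoma NT cells, 750 per well in 5% FBS RPMI, were exposed to compound for 48 hours. Viability: CellTiter-Glo luminescence.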
# Hits are given with their value; - = inactive; ? = inconclusive; . = no result shown. Unless noted, calls come from the whole dose curve; as a rule, active = well fitted curve in the direction sought with a large enough effect; inconclusive = small, poorly fitted or top-dose-only effect, or another doubt; inactive = no such curve, though single readings can be large; an effect the other way counts as inactive or inconclusive.
SMILES,TDP1 cell CPT,ELG1 DNA repair,HT1080 IDH1KD tx,IL1B secr inh,TDP1 cell noCPT,HT1080-NT tox
CC(C)CN(C(=O)CCc1ccccc1Cl)c1c(N)n(Cc2ccccc2)c(=O)[nH]c1=O,-,-,-,-,-,-
CCOC(=O)c1ccccc1NC(=O)CSc1ncc2c(n1)-c1ccccc1N(CC)S2(=O)=O,?,.,.,.,16.4µM,.
COc1cccc(C(=O)Nc2ccc3c(c2)C(=O)c2ccccc2C3=O)c1,?,?,-,-,-,-
COc1ccc(OC)c2c1sc(=NC(=O)C1CCCCC1)n2C,-,-,-,-,-,-
COc1cccc(Cn2nnc(C(=O)Nc3cc(Cl)ccc3OC)c2N)c1,23µM,?,?,-,16µM,-
CCc1cccc2c(C(=O)CN3C(=O)NC(C)(c4cccc5ccccc45)C3=O)c[nH]c12 (stereo unspecified),?,-,14.6µM,-,?,?
COc1ccc(-c2ccc(SCC(=O)NC3CCCCC3)nn2)cc1OC,-,?,-,-,?,-
CC(C)/C=C/C(=O)N1CCCC(N2CCN(c3ccccc3F)CC2)C1 (stereo unspecified),?,-,-,-,-,-
CC1(C)OC(=O)C2(Cc3ccc(Br)cc3N3CCCCC32)C(=O)O1 (stereo unspecified),-,.,.,.,-,.
COC(=O)Cc1ccc(NC(=S)NCCO)cc1,-,-,-,-,-,-
O=C(CNC(=O)c1ccccc1)Oc1cccc(Cl)c1,-,.,-,-,-,-
COC(=O)c1sccc1S(=O)(=O)Nc1ccc(S(N)(=O)=O)cc1,-,-,-,-,-,-
Cn1c(N)c(C(=O)COC(=O)COc2ccccc2Cl)c(=O)n(C)c1=O,-,-,-,-,-,-
COCCn1c(SCc2cnc(-c3ccccc3)s2)nnc1-c1ccncc1,20.6µM,?,-,-,?,-
COC(=O)c1cc(S(=O)(=O)N2CCN(c3ccccc3F)CC2)c[nH]1,?,-,-,-,?,-
O=C(C[N+]1(CCc2ccccc2)CCOCC1)c1cccc([N+](=O)[O-])c1,-,.,.,.,-,.
CCOc1c(N2CCOCC2)c(=O)c1=O,-,-,-,-,-,-
COc1ccc(-c2[nH]ncc2CN2CCC(C(=O)N3CCOCC3)CC2)c(F)c1,-,-,-,-,-,-
CC[C@@H]1CC=C[C@H]2[C@H]1C(=O)N(Cc1ccccc1)[C@H]2c1ccc(C(F)(F)F)cc1,15µM,-,-,-,?,-
CCCCn1c2nc3ccccc3nc2c2c(=O)n(CCC)cnc21,?,-,-,-,?,-
O=C(/C=C/c1cccc(Cl)c1)Nn1c(-c2cccs2)nc2ccccc2c1=O,-,-,-,-55,-,-
COc1ccc(CN2CCc3ccc(NC(=O)CCc4ccccc4OC)cc3C2)c(O)c1,15µM,-,?,?,23µM,-
O=C(Nc1cccnc1)c1cccc(S(=O)(=O)N2CCc3ccccc32)c1,25.9µM,?,-,-,?,-
COC(=O)c1ccc(NC(=O)CSc2ncc3c(n2)-c2cc(Cl)ccc2N(Cc2ccccc2)S3(=O)=O)cc1,?,.,.,.,21µM,.
CC(C)c1ccccc1NC(=O)CN(c1ccccc1)S(=O)(=O)N(C)C,?,.,.,.,-,.
SMILES,TDP1 cell CPT,ELG1 DNA repair,HT1080 IDH1KD tx,IL1B secr inh,TDP1 cell noCPT,HT1080-NT tox
Cc1cccc(C)c1NC(=O)C(c1ccc(C#N)cc1)n1c(=O)c(-c2ccco2)nc2ccccc21 (stereo unspecified),?,.,-,?,?,-
COc1ccc(CCNCC(O)COc2ccc(OC)cc2C(C)(C)C)cc1 (stereo unspecified),?,-,18.4µM,-97.0,?,?
CC(C)Oc1ccc(CNC(=O)C2COc3ccccc3C2)cc1 (stereo unspecified),-,.,.,.,?,.
c1cc2c3c(cccc3c1)NC(c1ccc3c(c1)OCO3)N2,23.1µM,-,-,-,?,-
COc1nnc(-c2ccc(C)c(S(=O)(=O)NCC3CCCO3)c2)c2ccccc12 (stereo unspecified),?,?,-,-,?,-
O=C1CN(C(=O)c2ccc(S(=O)(=O)N3CCCC3)cc2)C(c2ccc(F)cc2)c2cc(Br)ccc2N1 (stereo unspecified),?,.,.,.,18µM,.
CN1CCN(c2nc3c(c(=O)n(C)c(=O)n3C)n2Cc2ccccc2F)CC1,-,-,-,-,-,-
CCNC(=S)NNC(=O)c1cc(-c2cccc(OC)c2)nc2ccccc12,?,?,-,-,16µM,-
Nc1nnnn1/N=C\c1ccc(Cl)c([N+](=O)[O-])c1,?,?,-,-61.5,?,-
C=CCn1cnc2c(c1=O)c1nc3ccccc3nc1n2/N=C/c1cccc(OC)c1,-,21µM,-,-,-,-
Cc1ccc(OCCN2CCN(C(=O)CCC(=O)Nc3nnc(C(C)C)s3)CC2)cc1,?,-,-,-,23.1µM,-
COc1ccc(C(=O)OCC(=O)c2ccc3c(c2)NC(=O)CO3)cc1S(=O)(=O)N1CCOCC1,-,-,-,-,-,-
O=C(CCNS(=O)(=O)c1ccc2c(c1)CCN2C(=O)C1CC1)N1CCN(c2ccccc2F)CC1,13µM,.,.,.,12µM,.
O=C(CCCCCn1c(=O)c2sccc2n(CC(=O)Nc2cccc(Cl)c2)c1=O)NCc1ccc2c(c1)OCO2,?,.,.,.,15µM,.
CC1CN(C(=O)CCC(=O)NCCCc2ccccc2)c2ccccc2O1 (stereo unspecified),-,-,-,-,-,-
Cc1ccc(C(=O)NCc2ccc(F)cc2)cc1NC(=O)c1nsc2ccccc12,?,.,.,.,23µM,.
CCCCN1C(=O)C2Cc3c([nH]c4ccccc34)CN2C1=S (stereo unspecified),-,?,-,-88,?,-
O=S(=O)(c1cccs1)N1CCN(CC(O)COc2cccc(Br)c2)CC1 (stereo unspecified),21µM,21µM,-,-,?,-
C=C(C)CN1CCN(S(=O)(=O)c2ccc(C)c(N(C)S(=O)(=O)c3ccc(C)cc3)c2C)CC1,23µM,?,-,-,10µM,-
COc1cc(/C=C/C(=O)Nc2nnc(CC(C)(C)C)s2)cc(OC)c1OC,?,-,-,-,21µM,-
CCOC(=O)c1ccc(N2C(=O)C3CCCN3C2=S)cc1 (stereo unspecified),-,?,-,-,-,-
O=C(Nc1ccc(F)c(Cl)c1)c1csc([C@H]2C[C@H](O)[C@@H](CO)O2)n1,21µM,.,-,-,?,-
Cc1cccc(NC(=O)CSc2nc3ccccc3c3nc(CCc4c(C)n[nH]c4C)nn23)c1,16.4µM,?,?,-,13µM,?
Cc1ccc(S(=O)(=O)Cn2nnnc2C(C(C)C)N2CCN(c3nc4ccccc4s3)CC2)cc1 (stereo unspecified),-,18µM,-,-,?,-
CCCn1c2ccc(C)cc2c2nnc(SCCN3CCCCC3)nc21,18.4µM,-,?,-66.3,20.6µM,-
CC1=Nc2cc(C(=O)NCC3CCCO3)ccc2Sc2ccc(Br)cc21 (stereo unspecified),3.7µM,?,16µM,-,5.8µM,10µM
